# MITF primary: human MITF inhibition, primary screen | AlphaScreen MITF homodimerization, bead proximity signal | inhibition, % at 2.6 µM | actives 0.91% (n = 650,000) | AID 1259374; in the data active = inhibition above about 50%;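 note: 0% = vehicle wells with protein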
# GPR151 activ: human GPR151 activation | Q8TDV0 | actives 1% (n = 650,000) | PathHunter beta-arrestin GPR151 cells, luminescence | activation, % at 11.2 µM; in the data active = activation above about 4.9%;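 note: 0% = median of compound wells and 100% = cells with positive control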
# TEAD-YAP block: TEAD-YAP interaction inhibition; inhibition, % at 9.12 µM; actives 1.4% (n = 640,000); HEK-TIYL cells, TEAD-Gal4/YAP UAS-luciferase luminescence; in the data active = inhibition above about 32%;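 note: 0% = median of test compound wells and 100% = reference inhibitor wells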
# FBW7 act: activators of human E3 ligase FBW7; AID 1259310; Q969H0; actives 0.13% (n = 650,000); AlphaScreen FBW7–phospho-cyclin E peptide binding, activator screen; normalized activity (activation), % at 26.1 µM; in the data active = normalized activity above about 1.9%;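 note: purified mutant Fbw7 with reduced substrate affinity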
# GPR151 conf act: confirmation of human GPR151 activators; 6,700 tested, under 10 active; shares compounds with GPR151 activ; activation, % at 11.2 µM; GPR151 PathHunter beta-arrestin cells, luminescence, 90 min; % of EA-reagent control over plate median; AID 1508609;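 active = mean percent activation across replicates above the confirmation screen cutoff of 4.91%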
# GPR119 counter: activates human GPR119 in a GPR151 counter-screen. shares compounds with GPR151 activ. GPR119 PathHunter beta-arrestin cells, luminescence, 90 min; 0 = compound-well median, 100 = enzyme-acceptor control. activation, % at 11.2 µM. actives 0.3% (n = 6,700);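 active = mean percent activation in the counterscreen above 29.09%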;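 note: counterscreen on off-target GPR119 to flag nonselective hits from the GPR151 activator screen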
# * marks the source's active call; other numbers are inactive results; x = no result given. This is a sample that favours compounds with a hit; in the whole collection about 3.5% have one here.
SMILES,MITF primary,GPR151 activ,TEAD-YAP block,FBW7 act,GPR151 conf act,GPR119 counter
CC1(C)C2CCC1(C)C(Nc1ccc(N)c([N+](=O)[O-])c1)(S(=O)(=O)O)C2[n+]1ccccc1 (stereo not drawn),4,5.6*,0,0,-1,-8
Cc1ccc(C)c(N2CCN(Cc3cccnc3)CC2)c1,30,-1,9,0,x,x
O=C(NC1CC1)c1cnc(Nc2ccc3ncccc3c2)s1,2,6.3*,-37,0,-1,-12
CCN(CC)S(=O)(=O)c1ccc2c(c1)c(=O)c(C(=O)N(C)CCC#N)cn2C,7,6.1*,-18,0,0,-3
O=S(=O)(c1ccc(Cl)cc1Br)N1CCN(Cc2ccccc2)CC1,-2,6.2*,-6,0,0,-9
CCCCN(C(C)=O)c1ccc(C(=O)O)cc1,-4,0,-2,0,x,x
CCCCCc1ccc(OCCOCCn2c[n+](C)c3ccccc32)c(CCCCC)c1,-1,4.9*,52*,0,0,-1
O=C1NC2(CCCC2)C(=O)N1CCS(=O)(=O)Oc1ccc(Br)cc1,3,0,1,0,x,x
CS(=O)(=O)c1ccc(CCC(=O)NCc2ccccc2)cc1,18,-1,9,0,x,x
COc1cc(NC(=O)CSC2CCCC2)c2ncccc2c1,-5,2,-8,0,x,x
Cc1cc(/C=N/Nc2ccc(C(F)(F)F)cn2)c(C)n1Cc1ccco1,-2,1,-3,0,x,x
Oc1ccc(CNc2ccc(Cl)cc2)c2cccnc12,49,-2,26,-1,x,x
Nc1ccc(-c2nnn(CC(=O)Nc3ccc(C4CCCCC4)cc3)n2)cc1,-7,8.1*,-5,0,1,12
O=C(CCNC(=O)OCc1ccccc1)NC1CCCCC1,17,1,7,1,x,x
COc1ccc(CN2CCN(c3ccc([N+](=O)[O-])cc3)CC2)cc1O,50,6.7*,36*,0,0,18
FC(F)(F)c1cccc(CNc2cc(Nc3nccc4ccccc34)ncn2)c1,15,6.7*,-2,0,0,-4
O=C(NCSc1ncccn1)c1ccccc1,-10,7.6*,-4,0,-1,-15
O=S(=O)(c1ccc(Oc2ccccc2Cl)cc1)N1CCCC1,-12,0,-7,0,x,x
CCn1c(=O)c2ccccc2n2c(SCC(=O)NC3CCCCC3)nnc12,-5,0,-2,0,x,x
CC1(C)CC2CC(C)(CN2CC(O)COc2ccccc2)C1 (stereo not drawn),19,-2,-10,0,x,x
COc1ccc(NCCC(=O)c2ccc([N+](=O)[O-])cc2)c(OC)c1,3,5.2*,9,0,-1,-10
CC(=O)c1ccc(S(=O)(=O)NCCc2cn3ccc(C)cc3n2)cc1,5,5.0*,-4,0,1,10
COc1ccc(C(=O)NNC(=O)CCC(=O)Nc2ccccc2)cc1,-5,0,-5,0,x,x
COc1ccc(NS(=O)(=O)c2ccc(OC)c(Cl)c2Cl)cc1OC,-7,11*,24,0,2,8
CCNC(=O)c1sc2cc(C)ccc2c1Cl,9,6.4*,-28,0,-1,-5
COc1ccc(NC(=O)c2sc3nc4c(cc3c2N)C(=O)CCC4)c(OC)c1,13,1,15,0,x,x
CCOc1ccc(Nc2n[nH]c(=S)n2-c2ccc(OCC)cc2)cc1,0,6.3*,4,0,1,5
O=C(Cn1cnc2ccccc21)NCCCN1CCOCC1,8,5.9*,4,0,0,-1
Cc1ccc(CN2CCN(CC3CC=CCC3)CC2)cc1 (stereo not drawn),22,0,3,0,x,x
CCSc1nc2ccc(NC(=O)CSc3nnc(C)s3)cc2s1,9,0,-28,0,x,x
